The nature of assay [1]: NCI Yeast Anticancer Drug Screen. Data for the mec2-1 strain (AID 157). The conditions noted are these: S. cerevisiae mec2-1 strain, active compounds read high; at 50.0 µM unless noted. Summed up:
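Using mec2-1 yeast: add compound, measure growth, express inhibition versus vehicle-treated cultures.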

The nature of assay [2]: NCI Yeast Anticancer Drug Screen. Data for the sgs1 mgt1 strain (AID 161).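 Also: 0% = growth of cultures given vehicle only.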 Conditions: S. cerevisiae sgs1 mgt1 strain, active compounds read high; at 50.0 µM unless noted. Put shortly:
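Growth of a repair-deficient yeast mutant was monitored after compound treatment and expressed as inhibition relative to vehicle-treated cultures.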

The nature of assay [3]: NCI Yeast Anticancer Drug Screen. Data for the cln2 rad14 strain (AID 165).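 Also: 0% = growth equal to vehicle treated cultures.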 The conditions noted are these: S. cerevisiae cln2 rad14 strain, active compounds read high; at 50.0 µM unless noted. Summed up: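 Yeast strain cln2 rad14, bearing defects in cell cycle control and DNA repair, serves as the test system; values reflect growth inhibition compared with vehicle.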
Assay [4] is described as follows: NCI Yeast Anticancer Drug Screen. Data for the bub3 strain (AID 167). The conditions noted are these: S. cerevisiae bub3 mutant strain, active compounds read high; at 50.0 µM unless noted. Summed up:
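Part of a panel of yeast mutants defective in DNA damage repair or cell cycle regulation. Each strain is grown with compound, and inhibition is calculated relative to solvent-treated cultures.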

Assay [5] in a line: NCI Yeast Anticancer Drug Screen. Data for the mlh1 rad18 strain (AID 175). Conditions: S. cerevisiae mlh1 rad18 strain growth inhibition, active compounds read high; at 50.0 µM unless noted. Summed up: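 Steps: expose repair-defective yeast to compound; measure growth; express inhibition against vehicle-treated controls.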
The nature of assay [6]: NCI Yeast Anticancer Drug Screen. Data for the rad50 strain (AID 155).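 Also: 0% = growth of vehicle-only cultures of the same strain.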 Conditions: S. cerevisiae rad50 strain growth inhibition, active compounds read high; at 50.0 µM unless noted. Summed up:
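Cells are treated with compound, grown, and their growth is then scored against vehicle-only cultures of the same repair-deficient yeast strain.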

Where “and” joins values, the source holds several entries; their conditions need not be identical. Identical values can stand only once. The panel holds about 79,000 compounds, 15% with a hit somewhere; the sample as a whole holds those more often. Unmarked numbers belong to inactive results. Calls of active or inactive are those of the source. Rule as the data show it: active = growth inhibition above about 70%; inactive = the rest.

As for `O=C(/C=C/c1ccc(-c2ccccc2)cc1)c1ccccc1`, the growth inhibition in assay [1] is -24.8%; in assay [2] it was 7.75%; in assay [3], -3.3%; in assay [4], -20.6%; in assay [5] it was -17.6%.
The corresponding values for `O=S1(=O)CS/C(=N\C(=S)N(c2ccccc2)c2ccccc2)N1c1ccccc1` are -11.3%, -3.4%, 18.2%, 4.75% and 2.2%.
As for `O=C1c2c(O)ccc(O)c2C(=O)c2c(NCCNCCO)ccc(NCCNCCO)c21`, the growth inhibition was 21.6% and -16.4% in assay [1]; 54.2% and -52% in assay [2]; -41.9% and -21.4% in assay [3]; 9.5% and -63.3% in assay [4]; 41% and -16.6% in assay [5].
Take `COc1ccc(/C(C)=C\C(=O)O)c(O)c1OC`: the growth inhibition in assay [1] was 6.85%; in assay [2] it was -4.65%; in assay [3], 3.55%; in assay [4] it was 22.1%; in assay [5] it was 7.8%.
With `Clc1cccc(Cl)c1C1SCc2nc3cc4ccccc4cc3n21` (configuration not stated), the growth inhibition is -12.1% in assay [1]; 24.9% in assay [2]; -0.55% in assay [3]; 14% in assay [4]; 14% in assay [5].
`COc1ccc(C2CC(=O)N(c3ncccn3)C(=O)C2)cc1`: the growth inhibition in assay [1] is 8.4%; in assay [2], 10%; in assay [3], -13.7%; in assay [4] it was -12.3%; in assay [5] it was 5.25%.
For `COc1ccc2c3c(ccc2c1)[C@@H]1C/C(=C(\OC(C)=O)C(F)(F)F)C(=O)[C@@]1(C)CC3`, the growth inhibition is -4.85% in assay [1]; 0.4% in assay [2]; 20.8% in assay [3]; -11.2% in assay [4]; 20.3% in assay [5].
As for `CN1c2ccccc2C(=O)N2C(=O)CCC21C` (configuration not stated), the growth inhibition in assay [1] was -15.4%; in assay [2] it was -20.7%; in assay [3], -14.2%; in assay [4], -13.4%; in assay [5] it was -11.1%.
On to `C1CSCCSCCS1`, for which the growth inhibition in assay [1] is 0.9%; in assay [2], 20.1%; in assay [3], 4.85%; in assay [4] it was 28%; in assay [5], -4.9%.
Take `OCCN(CCO)c1ncnc2c1sc(=S)n2-c1ccccc1`: the growth inhibition in assay [1] is -32.3%; in assay [2], 1.15%; in assay [3] it was 7.9%; in assay [4] it was -5.65%; in assay [5], 7.5%.
For `O=C(Nc1ccc(F)cc1)c1ccc([N+](=O)[O-])cc1`, the growth inhibition was -1% in assay [1]; 36.1% in assay [2]; -9.6% in assay [3]; 19% in assay [4]; 8.15% in assay [5].
In the case of `CC(C)(C)OC(=O)NCC(=O)OC/C=C/c1ccccc1`, the growth inhibition is 1.3% in assay [1]; 6.65% in assay [2]; -8.15% in assay [3]; -3.6% in assay [4]; 6.1% in assay [5].
Consider `Cc1cc(C(=O)O)c(C(=O)O)c(Cl)n1`, for which the growth inhibition was -5% in assay [1]; 0.45% in assay [2]; -12.9% in assay [3]; -16.9% in assay [4]; 4.8% in assay [5].
On to `COC(C(=O)Nc1ccc(C)cc1)(c1ccccc1)c1ccccc1`, for which the growth inhibition was 7.45% in assay [1]; -7.55% in assay [2]; 0.65% in assay [3]; 12.9% in assay [4]; 23.8% in assay [5].
`Cn1c(-c2csc(-c3ccc(Cl)cc3)n2)n[nH]c1=S`: the growth inhibition in assay [1] was 12.8%; in assay [2], 11.6%; in assay [3] it was 8.3%; in assay [4], 6.35%; in assay [5], -36.1%.
In the case of `COc1cc(N=C=S)ccc1NC(=O)c1cc(Br)cc(Br)c1O`, the growth inhibition in assay [1] was 39.4%; in assay [2], 46.6%; in assay [3], 31.2%; in assay [4] it was 1.15%; in assay [5], 45%.
On to `C/C(N)=N\O`, for which the growth inhibition was 4.1% in assay [1]; 2.45% in assay [2]; 9.85% in assay [3]; 0.1% in assay [4]; 1.65% in assay [5].
Turning to `CCOC(=O)Nc1ccc(F)cc1C`, the growth inhibition is 5.3% in assay [1]; -7.55% in assay [2]; -4% in assay [3]; 7.3% in assay [4]; -1% in assay [5].
As for `CC1CC(=O)c2c(ccc3c2C(=O)c2cccc(O)c2C3=O)C1` (configuration not stated), the growth inhibition is -0.45% in assay [1]; 40.2% in assay [2]; 24.8% in assay [3]; -1.05% in assay [4]; 52.8% in assay [5].
With `CC(=O)O[C@H]1[C@@H](OC(C)=O)C(C)(C)/C=C/[C@H](C)C(=O)[C@@]2(OC(C)=O)C[C@@](C)(OC(C)=O)[C@H](OC(C)=O)[C@@H]2[C@H]2OC(=O)CC[C@@]2(OC(=O)c2ccccc2)[C@@H]1OCC(C)C`, the growth inhibition in assay [1] was -2.15%; in assay [2], -15.8%; in assay [3], 36%; in assay [4] it was -22.3%; in assay [5], -0.15%.
The corresponding values for `[O-][N+](=Nc1ccc2c(c1)Cc1ccccc1-2)c1ccc2c(c1)Cc1ccccc1-2` are -20.2%, 25.1%, -19.1%, 0.35% and -7%.
`CC(C)C(=O)NS(=O)(=O)c1ccccc1`: the growth inhibition is -3.8% in assay [1], 0.5% in assay [2], -7.55% in assay [3] and -14.4% in assay [4].
In the case of `C/C(=N\NS(=O)(=O)c1c(C)cc(C)cc1C)c1ccc[n+]([O-])n1`, the growth inhibition is 3.95% in assay [6], 15.1% in assay [3] and -12.8% in assay [4].
With `OC(COc1cccc(C(F)(F)F)c1)CN1CCN(c2cccc(F)c2)CC1` (configuration not stated), the growth inhibition was 99% (active) in assay [1]; 99.1% (active) in assay [2]; 97.9% (active) in assay [3]; 98.7% (active) in assay [4]; 99% (active) in assay [5].

(Values after PubChem BioAssay (NCI).)
